Results filed as inconclusive are left out. Activity calls are given as the source filed them. The call rests on the fitted dose curve; in most records, active means well fitted inhibition curve with a large enough effect; inconclusive means small, poorly fitted or top-dose-only effect; inactive means flat fitted curve, though single readings scatter.
Test: Secondary qRT-PCR qHTS assay for selected Zika virus inhibitors
Details: Vero cells ZIKV infection, NS5 RNA qRT-PCR, 24 h; series mostly up to 32.6 µM; activity change, negative = inhibition: at the top concentration
Excerpt: Assay Submitters (PI): Avindra Nath, Ph.D., National Institute of Neurological Disorders and Stroke (NINDS), Bethesda, MD Radhakrishnan Padmanabhan, Ph.D., Georgetown University (GU), Washington D.C. Zika Virus causes congenital defects, including microcephaly and is associated with Guillain-Barre syndrome, eningoencephalitis and myelitis in infected adult. […] Using a target-based approach, we hope to establish a screening paradigm to uncover novel, cell-active NS2B-NS3 protease (Zika Virus) specific inhibitors from NCATS' collection of small molecules using qHTS. […] Four assay panel was created to identify potential Zika Virus inhibitors. Namely, (1) GU unlinked NS2B-NS3 AMC tagged protease qHTS, (2) GU unlinked NS2B-NS3 Rhodamine tagged protease qHTS, (3) NINDS linked NS2B-NS3 AMC tagged protease qHTS, (4) NINDS linked NS2B-NS3 Rhodamine tagged protease qHTS. Inhibitors of the Zika virus primary screens are confirmed using qRT-PCR secondary assays, qRT-PCR mCherry orthogonal assay, and qRT-PCR viability counterscreen. Early Translation Branch (ETB) National Center for Advancing Translational Sciences (NCATS), Rockville, MD National Institute of Health (NIH), Bethesda, Maryland
384-well ZIKV qRT-PCR Assay: Vero cells were treated with the indicated compounds at different concentrations, infected with ZIKV (MOI=1) and incubated at 37 degrees C for 3 hours to permit virus invasion. After 3 hr, supernatant was removed, and cells were washed once to remove extracellular virus. After a further 21 hr incubation, infected cells were washed three times with cold PBS (4 degrees C). Plates were then process using the TaqmanGene Expression Cells-to-Ct Kit (ThermoFisher Scientific) following the manufactures protocol. Primers directed to the NS5 sequence (F-[…]; R-GCTCGGCCAATCAGTTCA) along with Taqman probe (FAM-[…]-BHQ; Biosearch Technologies) were used to quantify drug inhibition of viral load. Reactions were run at initial 95 degrees C for 10 min, then 40 cycles of 95 degrees C for 20 sec and 60 degrees C for 40 sec using a LightCycler 480 (Roche). Relative viral copy numbers were generated by normalizing to cells treated with vehicle.

Potency, active:
O=C(O)Cc1cccc(OCCCN(Cc2cccc(C(F)(F)F)c2Cl)CC(c2ccccc2)c2ccccc2)c1 14.1 µM
C/C(=C\c1ccc(C(=O)O)cc1)c1ccc2c(c1)C(C)(C)CCC2(C)C 12.6 µM
CC(C)(C)Sc1c(CC(C)(C)C(=O)O)n(Cc2ccc(Cl)cc2)c2ccc(OCc3ccc4ccccc4n3)cc12 25.1 µM
Cc1cc(C(C#N)c2ccc(Cl)cc2)c(Cl)cc1NC(=O)c1cc(I)cc(I)c1O (stereo not given) 22.4 µM
CCOC(=O)c1ccc(N2C(=O)c3n[nH]c(-c4cccs4)c3C2c2ccc(C(C)(C)C)cc2)cc1 (stereo not given) 3.55 µM
CCOc1nc2cccc(C(=O)OC(C)OC(=O)OC3CCCCC3)c2n1Cc1ccc(-c2ccccc2-c2nn[nH]n2)cc1 (stereo not given) 12.6 µM
COc1cc(C(=O)O)ccc1NC(=O)[C@@H]1N[C@@H](CC(C)(C)C)[C@](C#N)(c2ccc(Cl)cc2F)[C@H]1c1cccc(Cl)c1F 12.6 µM
CCCCCCCOc1cc2c(cc1/C(C)=C/c1ccc(C(=O)O)cc1)C(C)(C)CCS2(=O)=O 14.1 µM
CC1CCN(C(c2ccc(F)cc2)c2ccc(C(C)C(=O)O)cc2-c2ccc(C(F)(F)F)cc2)CC1 (stereo not given) 14.1 µM
O=S(=O)(Nc1cc(Cl)c(Oc2cnc3ccccc3c2)c(Cl)c1)c1ccc(Cl)cc1Cl 22.4 µM
Oc1c(Cl)cc(Cl)c(Cl)c1Cc1c(O)c(Cl)cc(Cl)c1Cl 35.5 µM
CO[C@H]1C[C@@H](O[C@@H]2/C(C)=C/C[C@@H]3C[C@@H](C[C@]4(CC[C@H](C)[C@@H](C5CCCCC5)O4)O3)OC(=O)[C@@H]3C=C(C)/C(=N/O)[C@H]4OC/C(=C\C=C\[C@@H]2C)[C@]43O)O[C@@H](C)[C@H]1O 3.98 µM
CC(C)c1cc(C(C)C)c(CC(=O)NS(=O)(=O)Oc2c(C(C)C)cccc2C(C)C)c(C(C)C)c1 10 µM
CC[C@H](C)[C@H]1O[C@]2(CC[C@@H]1C)C[C@@H]1C[C@@H](C/C=C(\C)[C@@H](O[C@H]3C[C@H](OC)[C@@H](O[C@H]4C[C@H](OC)[C@@H](O)[C@H](C)O4)[C@H](C)O3)[C@@H](C)/C=C/C=C3\CO[C@@H]4[C@H](O)C(C)=C[C@@H](C(=O)O1)[C@]34O)O2 3.98 µM
CC(C)c1onc(-c2c(Cl)cccc2Cl)c1COc1ccc(/C=C/c2cccc(C(=O)O)c2)c(Cl)c1 11.2 µM

Potency, inactive:
C=C1c2cccc(O)c2C(O)=C2C(=O)[C@]3(O)C(O)=C(C(N)=O)C(=O)[C@@H](N(C)C)[C@@H]3[C@@H](O)[C@H]12

Activity change, negative = inhibition, inactive:
N#CC1C(=O)Nc2scc(-c3ccc(-c4ccccc4O)cc3)c2C1=O (stereo not given) -0.434%
CC1(C)CCC(C)(C)c2cc3c(cc21)Sc1ccccc1N=C3c1ccc(C(=O)O)cc1 -2.06%
O=C(O)c1ccc(S(=O)(=O)N(Cc2ccc(OC(F)(F)F)cc2)c2ncc(C(F)(F)F)cc2Cl)cc1 2.79%
O=C(O)C1(Cc2cccc(Nc3nccs3)n2)CCC(Oc2cccc(Cl)c2F)CC1 (stereo not given) -14.6%
N#CC1(c2cccc(C(=O)Nc3cc(Oc4ccc5nc(NC(=O)C6CC6)sc5n4)ccc3F)c2Cl)CC1 3.94%
O=C(O)Cc1cc(I)c(Oc2ccc(O)c(I)c2)c(I)c1 -13.6%
COc1cc(C(=O)NS(=O)(=O)c2ccccc2C)ccc1Cc1cn(C)c2ccc(NC(=O)OC3CCCC3)cc12 0.303%
O=C(O)c1cccc(-c2ccc(-c3cn(C(=O)N4CCCCC4Cc4ccccc4)nn3)cc2)c1 (stereo not given) -2.59%
COc1ccc(NS(=O)(=O)c2ccc(NS(=O)(=O)c3ccc4c(c3)OCCO4)cc2)cc1 -8.78%
CC(=O)O[C@@H]1C[C@]2(C)[C@@]3(CCC4[C@@]5(C)CC[C@H](O[C@@H]6O[C@H](C(=O)O)[C@@H](O)[C@H](O[C@@H]7O[C@H](CO)[C@H](O)[C@H](O)[C@H]7O[C@@H]7O[C@@H](C)[C@H](O)[C@@H](O)[C@H]7O[C@@H]7OC[C@](O)(CO)[C@H]7O)[C@H]6O[C@@H]6O[C@H](CO)[C@H](O)[C@H](O)[C@H]6O)C(C)(C)C5CC[C@]42C)O[C@@H](O)[C@]12C3CC(C)(C)[C@@H](OC(=O)/C=C/c1ccc(O)c(O)c1)[C@@H]2OC(=O)/C=C/c1ccccc1 (stereo not given in full) -6.06% [at 6.77 µM]
Cc1nc(C2CCCCC2)c(-c2ccc(S(N)(=O)=O)c(F)c2)o1 -1.51%
CN(C)[C@@H]1C(=O)C(C(N)=O)=C(O)[C@@]2(O)C(=O)C3=C(O)c4c(O)ccc(Cl)c4[C@@H](O)[C@H]3C[C@@H]12 -4.42%
CCc1oc2ccccc2c1C(=O)c1cc(Br)c(O)c(Br)c1 -19.8%
O=C1NC(=O)/C(=C/c2cccc(C(F)(F)F)c2)S1 -8.11%
CCOc1c2c(c(OCC)c3ccccc13)C(=O)N(c1ccc(CC(=O)NS(=O)(=O)c3ccccc3)cc1)C2 10.7%
CC1(C)CC[C@]2(C(=O)O)CC[C@]3(C)C(=CCC4[C@@]5(C)C[C@@H](O)[C@H](O)C(C)(C)C5CC[C@]43C)C2C1 (stereo not given in full) -5.81% [at 16.3 µM]
COc1ccccc1-c1cccc(-c2c(O)c3cc(C#N)c(Cl)cc3[nH]c2=O)c1 -5.94%
N#Cc1ccc(N2N=C3c4ccc(C(=O)O)cc4CC[C@@H]3[C@@H]2C2CCCC2)cc1Cl -22.2%
Cc1ccc2[nH]c(=O)c(C3=NN(C(=O)CCC(=O)O)C(c4ccc(Br)cc4)C3)c(-c3ccccc3)c2c1 (stereo not given) 6.96%
O=S(=O)(O)c1ccc2cc(N=Nc3cc(S(=O)(=O)O)c4cccnc4c3O)ccc2c1 4.54%
COc1cc(/C=C/c2ccccc2)c(C(=O)O)c(O)c1CC=C(C)C -2.8% [at 21.8 µM]
CC(C)(Sc1ccc(CCN(CCCCC2CCCCC2)C(=O)NC2CCCCC2)cc1)C(=O)O -24.8%
COc1cc(C)c(C(=O)OC2C(C)OC(OC3CCC(C)C4C3C=C(C)C3/C(C)=C\CC/C(C)=C/C5(C)C=C(C(=O)O)C(C)CC56OC(=O)/C(=C(\O)C34C)C6=O)C(O)C2O)c(OC)c1 (stereo not given) -1.08% [at 8.13 µM]
Cc1ccn(-c2ccc(-c3ncco3)cc2)c(=O)c1-c1ccc2nc(N)ncc2c1 -6.39%
